Source: PubChem BioAssay (several laboratories)
Compounds with a hit are over-represented: about 32% of the library has one in this group of screens.
CYP2C19 activ = human CYP2C19 activators, primary screen, biochemical, luminescence | activation factor at 5 µM | 96,000 tested, under 10 active | Cytochrome P450 2C19 (Homo sapiens), P33261 | recombinant CYP2C19, luciferin-H EGE luminescence; stronger effect = higher value; 0 = fully inhibited enzyme, 1 = untreated enzyme;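 active = activation factor of at least 2 at 5 µM in the primary screen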;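 note: 0 = wells with 2.5 mM tranylcypromine and 1 = vehicle-only wells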
CYP2C9 inhib = blockers of cytochrome P450 2C9 activity – biochemical, luminescence, ADME assay, primary screen. 96,000 tested, 20% active. inhibition, % at 5 µM. AID 777, 2007. P11712. CYP2C9 Supersomes, luciferin-H conversion;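 active = blocking of liver enzyme CYP2C9 beyond about 50% at 5 µM, limit read from the data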
Target sequence (P11712 whole entry, looked up): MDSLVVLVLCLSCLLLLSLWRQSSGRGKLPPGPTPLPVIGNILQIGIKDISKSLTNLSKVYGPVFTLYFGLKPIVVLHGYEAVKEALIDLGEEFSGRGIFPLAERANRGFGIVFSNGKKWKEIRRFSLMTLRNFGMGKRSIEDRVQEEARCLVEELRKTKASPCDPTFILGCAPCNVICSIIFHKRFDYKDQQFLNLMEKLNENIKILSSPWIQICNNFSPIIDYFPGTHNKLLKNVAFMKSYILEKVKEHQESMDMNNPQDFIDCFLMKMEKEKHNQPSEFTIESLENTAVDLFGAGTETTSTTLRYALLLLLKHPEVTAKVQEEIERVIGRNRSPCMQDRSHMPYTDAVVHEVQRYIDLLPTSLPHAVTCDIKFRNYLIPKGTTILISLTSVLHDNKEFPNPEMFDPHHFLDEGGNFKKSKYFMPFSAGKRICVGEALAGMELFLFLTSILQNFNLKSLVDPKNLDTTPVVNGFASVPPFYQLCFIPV
PostGolgi yeast = phenotypic screen on post-Golgi transport, primary screen; post-Golgi transport phenotypic cell assay; inhibition, % at 10 µM; 98,000 tested, 0.9% active; AID 739, 2007;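 note: yeast cells grown in 1536-well plates; yeast grown about 18 h at 30C before absorbance read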
CYP2C9 activ = human CYP2C9 activators, primary screen, biochemical, luminescence | activation factor at 5 µM | 96,000 tested, 1.4% active | Cytochrome P450 2C9 (Homo sapiens), P11712 | AID 1024, 2008 | recombinant CYP2C9, luciferin-H conversion; stronger effect = higher value; factor 1 = untreated enzyme, 0 = blocked;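 active = activation factor of 2 or more for CYP2C9 at a 5 µM dose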;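 note: 0 = sulfaphenazole-blocked wells and 1 = vehicle-only wells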
PostGolgi ctrl = growth inhibition of yeast control strain, primary screen, counter-screen for post-Golgi transport modulator project; inhibition, % at 10 µM; 98,000 tested, 5% active; efflux-deficient yeast background strain, growth absorbance A615, 16 h; AID 738, 2007
CYP2C19 inhib = blockers of cytochrome P450 2C19 activity – biochemical, luminescence, ADME assay, primary screen; 96,000 tested, 21% active; inhibition, % at 5 µM; CYP2C19 Supersomes, luciferin-H EGE luminescence, 30 min; AID 778, 2007;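 active = CYP2C19 inhibition above a set limit at 5 µM in the primary screen, cut at about 50% in these data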;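 note: plate controls were negative control wells for no effect and 2.5 mM tranylcypromine positive control for full effect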
The depositor's hits bear a star; x = no result given. Cut-off read from the data, not from the text of the source, unless noted: active = inhibition above about 30%; inactive = the rest.

SMILES	CYP2C19 activ	CYP2C9 inhib	PostGolgi yeast	CYP2C9 activ	PostGolgi ctrl	CYP2C19 inhib
COc1ccnc(Oc2ccccc2)c1C(=O)N/C=N/OCc1ccc(F)cc1Cl	0.3	56*	-11	0.4	8	66*
Cc1cc(Nc2cc(C(=O)O)ccc2C)n2ncnc2n1	1	1	-6	1	15	-2
COC(=O)c1sc(S(=O)(=O)N2CCC(C(=O)O)CC2)c(C(=O)OC)c1C	1	3	18	1	-7	3
Cc1cc(Br)cn2ccnc12	1.1	-18	3	1.2	-9	-14
C#CCn1c(=NC(=O)c2ccc(Br)s2)sc2cccc(OC)c21	1	-72	7	1.7	7	1
COC(=O)c1c(NC(=O)CN2CCC(C)CC2)c2c(C)cccc2n1C	0.8	6	26	0.9	11	20
O=C(Cn1c(NCCCO)nc2ccccc21)c1cccc(Br)c1	0.2	82*	1	0.2	3	76*
CCN1CCN(c2nc3c(c(=O)[nH]c(=O)n3C)n2CCSc2nc3ccccc3s2)CC1	0.9	37	-3	0.6	0	7
CC(NC(=O)NC1CCCCC1)C(c1cccs1)N1CCN(c2ccccc2)CC1 (stereo not given)	0.7	26	7	0.7	0	30
CCC(C(=O)Nc1cnccn1)c1ccccc1 (stereo not given)	0.4	18	5	0.8	2	60*
CC(=O)N(CC(C)(C)CC=C(C)C)c1ccccc1	0.5	13	x	0.9	x	52*
COc1ccc(Cc2nnc(NC(=O)c3ccco3)s2)cc1OC	1	19	4	0.8	8	4
O=C1CN(Cc2ccccc2)C(=NCc2ccco2)S1	0.1	97*	7	0	18	90*
CCCCNC(=O)c1ccccc1C(=O)NCCCC	0.9	6	1	0.9	-2	11
O=C1CC(C(=O)Nc2ccccc2C(=O)O)C(c2ccccc2)O1 (stereo not given)	1	94*	-2	0.1	-6	3
S=C(Nc1cccc(Cl)c1)Nc1ccccc1Oc1ccccc1	0.5	66*	16	0.3	15	49
Cc1ccc(CNC(=O)C2CCN(S(=O)(=O)c3c(C)noc3/C=C/c3ccco3)CC2)cc1	0.9	57*	-9	0.4	33*	14
COc1cc(OC)c(-c2nc3cnccc3n2C)cc1OC	0.2	35	-4	0.6	9	75*
O=c1cc(NCc2ccco2)c2ccccc2o1	0.6	11	-12	0.9	12	45
O=C(Cc1ccccc1)NC(NCCCN1CCOCC1)(C(F)(F)F)C(F)(F)F	0.8	18	13	0.8	-2	15
CCCn1cnc2cc(NCc3cccc(OC)c3O)ccc21	0.1	58*	-6	0.4	6	86*
O=S(=O)(CCc1ccccc1)N1CCOCC1	0.3	-3	-3	1	2	70*
Nn1c(SCc2nc3ccccn3c2Br)nnc1-c1cccnc1	0.9	-153	-12	2.5*	17	9
O=C1C2ON(c3ccccc3)C(c3ccncc3)C2C(=O)N1c1ccc(N2CCOCC2)cc1 (stereo not given)	0.7	45	-6	0.6	-2	26
CCOC(=O)C1=C(C)NC(SCC(=O)Nc2cc(C)on2)=C(C#N)C1c1cccs1 (stereo not given)	0.1	95*	6	0.1	-18	91*
SMILES	CYP2C19 activ	CYP2C9 inhib	PostGolgi yeast	CYP2C9 activ	PostGolgi ctrl	CYP2C19 inhib
CCCCCn1c(N2CCN(Cc3ccccc3)CC2)nc2c1c(=O)[nH]c(=O)n2C	0.4	43	1	0.6	14	61*
COc1ccc(C(=O)NC2(C(F)(F)F)C(=O)N(Cc3ccco3)C3=C2C(=O)CC(C)(C)C3)cc1OC (stereo not given)	0.9	3	-5	1	-1	7
Cc1cc(C)cc(NS(=O)(=O)c2ccc3oc(=O)ccc3c2)c1	0	62*	-17	0.4	12	100*
Brc1cc2[nH]cnc2c2ccccc12	0.5	-21	1	1.2	15	50*
COc1cccc(Cn2cnc3c(NS(=O)(=O)c4cc(Cl)ccc4Cl)c(C)c(C)cc32)c1	0.9	53*	8	0.5	22	14
Cc1ccc(C)c(NC(=O)c2nnn(Cc3ccccc3)c2N)c1	0.8	20	2	0.8	26	16
CN(C)S(=O)(=O)c1ccc(NC(=O)c2cc(F)c(F)cc2Cl)cc1	1	-15	3	1.1	4	-4
O=C(CCCc1nc(-c2ccc(Cl)cc2)no1)N1CCOCC1	x	x	-1	x	3	x
CCOC(=O)CSc1nc2ccc(NC(C)=O)cc2s1	0.4	72*	-1	0.3	2	57*
O=C(Nc1nc2ccccc2[nH]1)C1CCN(S(=O)(=O)c2cccs2)CC1	1	1	21	1	-8	-2
c1ccc(-c2cnnc(N3CCOCC3)n2)cc1	0.7	7	-3	0.9	6	34
c1ccc(-c2noc(-c3cccnc3)n2)cc1	0.9	4	4	1	6	13
Cc1cccc(NC(=O)CN(C)S(=O)(=O)c2ccccc2)n1	0.8	23	-3	0.8	2	19
CCn1nnc(NC(=O)CSc2ccc(Cl)cc2)n1	0.7	21	6	0.8	1	26
O=C(CCN1C(=O)CSC1=O)Nc1ccccc1	1	-11	16	1.1	1	-5
CN1CCN(C(=O)CN(c2cc(C(F)(F)F)ccc2Cl)S(C)(=O)=O)CC1	0.7	0	-4	1	6	28
Cc1ccc(CC(=O)NCC(C)C)cc1	0.2	15	-9	0.8	2	79*
Cc1cc(C)n(CCOC(=O)c2sc3ccccc3c2Cl)n1	0.7	-18	-1	1.2	21	26
